Data reported in article PMC9911399, “Two distinct binding modes provide the RNA-binding protein RbFox with extraordinary sequence specificity”.
Numbering of substitutions follows the chain as printed; changes in the protein carry UniProt numbers. The full ranking holds about 16,000 sequences; the median of “ka relative to ugcaugu” is about 0.096, and the highest 2% start at about 0.35. Only a selection was taken, and the highest values are over-represented in it overall.

B1: GGGUAUG (DNA:RNA)
RNA: GGGAGACCGGAAUUCAGAUUGUCCGGGUAUGUUAAAUCCCGUCGUAGCCACCA
DNA 1: CAATCTGAATTCCGGTCTCCC
DNA 2: TGGTGGCTACGACGGGATT
B2: CCCUAUG (DNA:RNA)
RNA: B1 RNA with G25C, G26C, G27C
DNA 1: CAATCTGAATTCCGGTCTCCC
DNA 2: TGGTGGCTACGACGGGATT
B3: UAGUAUC (DNA:RNA)
RNA: B1 RNA with G25U, G26A, G31C
DNA 1: CAATCTGAATTCCGGTCTCCC
DNA 2: TGGTGGCTACGACGGGATT
B4: GGGUAGA (DNA:RNA)
RNA: B1 RNA with U30G, G31A
DNA 1: CAATCTGAATTCCGGTCTCCC
DNA 2: TGGTGGCTACGACGGGATT
B5: GUAUGUU (DNA:RNA)
RNA: B1 RNA with G26U, G27A, A29G, G31U
DNA 1: CAATCTGAATTCCGGTCTCCC
DNA 2: TGGTGGCTACGACGGGATT
B6: GUUAUGU (DNA:RNA)
RNA: B1 RNA with G26U, G27U, U28A, A29U, U30G, G31U
DNA 1: CAATCTGAATTCCGGTCTCCC
DNA 2: TGGTGGCTACGACGGGATT
B7: UAGUAAA (DNA:RNA)
RNA: B1 RNA with G25U, G26A, U30A, G31A
DNA 1: CAATCTGAATTCCGGTCTCCC
DNA 2: TGGTGGCTACGACGGGATT
B8: GUUUAUG (DNA:RNA)
RNA: B1 RNA with G26U, G27U
DNA 1: CAATCTGAATTCCGGTCTCCC
DNA 2: TGGTGGCTACGACGGGATT
B9: CCGUAUG (DNA:RNA)
RNA: B1 RNA with G25C, G26C
DNA 1: CAATCTGAATTCCGGTCTCCC
DNA 2: TGGTGGCTACGACGGGATT
B10: CCAUAUG (DNA:RNA)
RNA: B1 RNA with G25C, G26C, G27A
DNA 1: CAATCTGAATTCCGGTCTCCC
DNA 2: TGGTGGCTACGACGGGATT
B11: UAGUAUG (DNA:RNA)
RNA: B1 RNA with G25U, G26A
DNA 1: CAATCTGAATTCCGGTCTCCC
DNA 2: TGGTGGCTACGACGGGATT
B12: GGGGGUA (DNA:RNA)
RNA: B1 RNA with U28G, A29G, G31A
DNA 1: CAATCTGAATTCCGGTCTCCC
DNA 2: TGGTGGCTACGACGGGATT
B13: UAUCAUA (DNA:RNA)
RNA: B1 RNA with G25U, G26A, G27U, U28C, G31A
DNA 1: CAATCTGAATTCCGGTCTCCC
DNA 2: TGGTGGCTACGACGGGATT
B14: GAAGCUA (DNA:RNA)
RNA: B1 RNA with G26A, G27A, U28G, A29C, G31A
DNA 1: CAATCTGAATTCCGGTCTCCC
DNA 2: TGGTGGCTACGACGGGATT
B15: CAGCUCU (DNA:RNA)
RNA: B1 RNA with G25C, G26A, U28C, A29U, U30C, G31U
DNA 1: CAATCTGAATTCCGGTCTCCC
DNA 2: TGGTGGCTACGACGGGATT
B16: GUAUCAG (DNA:RNA)
RNA: B1 RNA with G26U, G27A, A29C, U30A
DNA 1: CAATCTGAATTCCGGTCTCCC
DNA 2: TGGTGGCTACGACGGGATT
B17: AGUCGCC (DNA:RNA)
RNA: B1 RNA with G25A, G27U, U28C, A29G, U30C, G31C
DNA 1: CAATCTGAATTCCGGTCTCCC
DNA 2: TGGTGGCTACGACGGGATT
B18: UCGGAGC (DNA:RNA)
RNA: B1 RNA with G25U, G26C, U28G, U30G, G31C
DNA 1: CAATCTGAATTCCGGTCTCCC
DNA 2: TGGTGGCTACGACGGGATT
B19: AACUUUG (DNA:RNA)
RNA: B1 RNA with G25A, G26A, G27C, A29U
DNA 1: CAATCTGAATTCCGGTCTCCC
DNA 2: TGGTGGCTACGACGGGATT
B20: AAGUAAA (DNA:RNA)
RNA: B1 RNA with G25A, G26A, U30A, G31A
DNA 1: CAATCTGAATTCCGGTCTCCC
DNA 2: TGGTGGCTACGACGGGATT
B21: AGGUAUC (DNA:RNA)
RNA: B1 RNA with G25A, G31C
DNA 1: CAATCTGAATTCCGGTCTCCC
DNA 2: TGGTGGCTACGACGGGATT
B22: AGGUAUG (DNA:RNA)
RNA: B1 RNA with G25A
DNA 1: CAATCTGAATTCCGGTCTCCC
DNA 2: TGGTGGCTACGACGGGATT
B23: AGGUAGC (DNA:RNA)
RNA: B1 RNA with G25A, U30G, G31C
DNA 1: CAATCTGAATTCCGGTCTCCC
DNA 2: TGGTGGCTACGACGGGATT
B24: AAGUAUC (DNA:RNA)
RNA: B1 RNA with G25A, G26A, G31C
DNA 1: CAATCTGAATTCCGGTCTCCC
DNA 2: TGGTGGCTACGACGGGATT
B25: GGUAUCG (DNA:RNA)
RNA: B1 RNA with G27U, U28A, A29U, U30C
DNA 1: CAATCTGAATTCCGGTCTCCC
DNA 2: TGGTGGCTACGACGGGATT
B26: CUUAUGU (DNA:RNA)
RNA: GGGAGACCGGAAUUCAGAUUGUCCCUUAUGUUUAAAUCCCGUCGUAGCCACCA
DNA 1: CAATCTGAATTCCGGTCTCCC
DNA 2: TGGTGGCTACGACGGGATT
B27: AAGUAUG (DNA:RNA)
RNA: B1 RNA with G25A, G26A
DNA 1: CAATCTGAATTCCGGTCTCCC
DNA 2: TGGTGGCTACGACGGGATT
B28: CGUAUGU (DNA:RNA)
RNA: B26 RNA with U26G
DNA 1: CAATCTGAATTCCGGTCTCCC
DNA 2: TGGTGGCTACGACGGGATT
B29: CGGUAUG (DNA:RNA)
RNA: B1 RNA with G25C
DNA 1: CAATCTGAATTCCGGTCTCCC
DNA 2: TGGTGGCTACGACGGGATT
B30: CAUAUGU (DNA:RNA)
RNA: B26 RNA with U26A
DNA 1: CAATCTGAATTCCGGTCTCCC
DNA 2: TGGTGGCTACGACGGGATT
B31: CCCGGUA (DNA:RNA)
RNA: B26 RNA with U26C, U27C, A28G, U29G, G30U, U31A
DNA 1: CAATCTGAATTCCGGTCTCCC
DNA 2: TGGTGGCTACGACGGGATT

The binders below were run against T1, RBFOX1 RRM RbFoxmut (Fox-RRM*) (Homo sapiens, UniProt Q9NWB1 109-208, R118D;E147R;N151S;E152T) (assay: EMSA; HiTS-Eq, 1 nM pool, 10 min; buffer printed only for the single-RNA assays: 10 mM Tris pH 7.5, 150 mM NaCl, 3.4 mM EDTA, 0.001% NP-40, 30 C). Conditions: tags: His6 N-terminal (pET28a); label: 5' 32P.
T1 sequence: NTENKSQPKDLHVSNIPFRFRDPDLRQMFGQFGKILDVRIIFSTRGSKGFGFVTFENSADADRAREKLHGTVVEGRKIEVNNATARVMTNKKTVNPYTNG
Procedure, shortened: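 Purified RbFox RRM, wild type or mutant, was incubated for 10 min in 50 µL with 1 nM of a 5′-radiolabelled RNA pool carrying 7 randomized nucleotides, whose flanks were annealed to DNA oligonucleotides, over a series of increasing protein concentrations. Unbound RNA was resolved on 8% native PAGE, cut out, reverse-transcribed, barcoded by PCR and sequenced on an Illumina HiSeq 2500. Relative association constants were derived from changes in read counts for each RNA species versus the control reaction and normalised to the cognate motif.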
With B1 the binding signal was 0.93 KA relative to UGCAUGU. For B2, the binding signal was 0.101 KA relative to UGCAUGU. For B3, the binding signal was 0.183 KA relative to UGCAUGU. In the case of B4, the binding signal is reported as 0.134 KA relative to UGCAUGU. B5 was tested, and the binding signal was 0.497 KA relative to UGCAUGU. For B6, the binding signal was 0.268 KA relative to UGCAUGU. With B7 the binding signal was 0.117 KA relative to UGCAUGU. B8 was tested, and the binding signal was 0.172 KA relative to UGCAUGU. For B9, the binding signal was 0.534 KA relative to UGCAUGU. With B10 the binding signal was 0.123 KA relative to UGCAUGU. With B11 the binding signal was 0.674 KA relative to UGCAUGU. In the case of B12, the binding signal is reported as 0.137 KA relative to UGCAUGU. In the case of B13, the binding signal is reported as 0.0784 KA relative to UGCAUGU. B14 was tested, and the binding signal was 0.0968 KA relative to UGCAUGU. In the case of B15, the binding signal is reported as 0.0953 KA relative to UGCAUGU. B16 was tested, and the binding signal was 0.229 KA relative to UGCAUGU. For B17, the binding signal was 0.0636 KA relative to UGCAUGU. B18 was tested, and the binding signal was 0.0837 KA relative to UGCAUGU. With B19 the binding signal was 0.0853 KA relative to UGCAUGU. With B20 the binding signal was 0.124 KA relative to UGCAUGU. B21 was tested, and the binding signal was 0.191 KA relative to UGCAUGU. B22 was tested, and the binding signal was 1.01 KA relative to UGCAUGU. B23 was tested, and the binding signal was 0.114 KA relative to UGCAUGU. With B24 the binding signal was 0.151 KA relative to UGCAUGU. B25 was tested, and the binding signal was 0.348 KA relative to UGCAUGU. With B26 the binding signal was 0.158 KA relative to UGCAUGU. For B27, the binding signal was 0.498 KA relative to UGCAUGU. For B28, the binding signal was 0.554 KA relative to UGCAUGU. With B29 the binding signal was 0.885 KA relative to UGCAUGU. With B30 the binding signal was 0.149 KA relative to UGCAUGU. With B31 the binding signal was 0.111 KA relative to UGCAUGU.
